From PubChem BioAssay (Tox21)
Inconclusive results are not listed. Where a call stands in place of a potency, no number is given. Calls of active or inactive are those of the source. Unless noted, the call rests on the fitted dose curve; in most records, active means well fitted curve in the direction sought with a large enough effect in the repeat runs; inconclusive means weak or mixed curves; inactive means no such curve, though single readings can be large; an effect the other way counts as inactive or inconclusive.

Columns and labels:
[1] = qHTS assay to identify small molecule antagonists of the estrogen related receptor (ERR) signaling pathway from Tox21 library - cell viability counter screen (AID 1224834); further: nearly all actives have a fitted effect of over 30% in size
How it was run: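 ERR reporter cells, 2,000 per well, rested 6 h, then exposed to compound in DMSO for 17.5 hours at 37 C. Viability read as fluorescence after 30 min with CellTiter-Fluor.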

[2] = biological target: Luciferin 4-monooxygenase (Photinus pyralis) (UniProt P08659); test: qHTS assay to identify small molecule inhibitors of firefly luciferase (AID 1224835); further: series mostly up to about 120 µM; nearly all actives have a fitted effect of over 25% in size
How it was run: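 Inhibition of purified Photinus luciferase is measured by luminescence. Substrate levels (D-luciferin, ATP) sit at their KM values. Each compound is tested in a concentration series.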

[3] = qHTS assay to identify small molecule antagonists of the constitutive androstane receptor (CAR) signaling pathway - cell viability counter screen (AID 1224837); further: series mostly up to about 92 µM; nearly all actives have a fitted effect of over 45% in size
How it was run: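 HepG2 cells stably carrying hCAR and CYP2B6-2.2kb reporter, stimulated with 50 nM CITCO and compounds at 15 concentrations for 23 h at 37 C. Viability measured by CellTiter-Fluor fluorescence.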

[4] = biological target: Nuclear receptor subfamily 1 group I member 3 (Homo sapiens) (UniProt Q14994); test: qHTS assay to identify small molecule antagonists of the constitutive androstane receptor (CAR) signaling pathway (AID 1224838); further: nearly all actives have a fitted effect of over 40% in size
How it was run: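 HepG2 cells stably carrying hCAR and a CYP2B6-2.2kb luciferase reporter, seeded 4 hrs before compound (15 concentrations). Stimulated with 50 nM CITCO for 24 hr at 37 C. ONE-Glo luminescence read after 30 min at room temperature.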

[5] = biological target: Nuclear receptor subfamily 1 group I member 3 (Homo sapiens) (UniProt Q14994); test: qHTS assay to identify small molecule agonists of the constitutive androstane receptor (CAR) signaling pathway (AID 1224839); further: nearly all actives have a fitted effect of over 15% in size; further: potency means the concentration at half of the fitted maximal effect
How it was run: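 HepG2 cells stably expressing hCAR and a CYP2B6-2.2kb luciferase reporter were treated with compounds at 15 concentrations plus 0.75 uM PK11195 (final) for 24 h at 37 C; luminescence was read after ONE-Glo addition.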

[6] = qHTS assay to identify small molecule antagonists of the estrogen related receptor signaling pathway with the pleiotropic PPARgamma coactivator (PGC) from Tox21 10K library - cell viability counter screen (AID 1224840; active means well fitted cell-killing curve with a large enough effect in the repeat runs, not every such curve was filed as active; further: nearly all actives have a fitted effect of over 40% in size)
How it was run: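 PGC/ERR cells (2,000/well) plated 6 h, then compound-treated for 17.5 h at 37 C. Viability measured by CellTiter-Fluor fluorescence after 30 min at 37 C, multiplexed with the pathway assay.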

[7] = qHTS assay to identify small molecule antagonists of the estrogen related receptor signaling pathway with the pleiotropic PPARgamma coactivator (PGC) from Tox21 10K library (AID 1224841; call rule not given here; further: series mostly up to about 92 µM; actives are mostly falling curves and most rising ones were filed inactive; nearly all actives have a fitted effect of over 50% in size)
How it was run: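 PGC/ERR cell line, 2,000 cells/well, pre-incubated 6 hours at 37 C, then exposed to compounds for 18 hours at 37 C; luciferase read with One-Glo luminescence after 30 min at room temperature.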

[8] = qHTS assay to identify small molecule agonists of the constitutive androstane receptor (CAR) signaling pathway - cell viability counter screen (AID 1224836); further: series mostly up to about 92 µM; nearly all actives have a fitted effect of over 45% in size
How it was run: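 HepG2 cells stably carrying hCAR and a CYP2B6-2.2kb reporter were plated 4 h, then given compounds at 15 concentrations plus PK11195 (final 0.75 uM). After 23 h at 37 C, viability was read by CellTiter-Fluor fluorescence.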

[9] = qHTS assay to identify small molecule agonists of the estrogen related receptor signaling pathway with the pleiotropic PPARgamma coactivator (PGC) from Tox21 10K library (AID 1224842); further: nearly all actives have a fitted effect of over 15% in size
How it was run: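 Luminescence from One-Glo (30 min, room temperature) measured after PGC/ERR cells had 18 h at 37 C with pinned compound (23 nL in DMSO). Cells had been seeded at 2,000 per well and pre-incubated 6 h.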

Nuclear receptor subfamily 1 group I member 3 (Homo sapiens), sequence (Q14994 whole entry, looked up): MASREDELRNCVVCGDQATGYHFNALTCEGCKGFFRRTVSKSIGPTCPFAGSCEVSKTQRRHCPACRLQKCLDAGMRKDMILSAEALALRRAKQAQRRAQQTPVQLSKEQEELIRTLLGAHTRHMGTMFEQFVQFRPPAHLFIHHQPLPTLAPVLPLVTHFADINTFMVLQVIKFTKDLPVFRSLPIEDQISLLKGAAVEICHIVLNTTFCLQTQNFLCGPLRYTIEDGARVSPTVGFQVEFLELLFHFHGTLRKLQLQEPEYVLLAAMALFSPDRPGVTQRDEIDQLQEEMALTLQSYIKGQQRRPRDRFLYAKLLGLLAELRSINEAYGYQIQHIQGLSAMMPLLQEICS
Luciferin 4-monooxygenase (Photinus pyralis), sequence (P08659 whole entry, looked up): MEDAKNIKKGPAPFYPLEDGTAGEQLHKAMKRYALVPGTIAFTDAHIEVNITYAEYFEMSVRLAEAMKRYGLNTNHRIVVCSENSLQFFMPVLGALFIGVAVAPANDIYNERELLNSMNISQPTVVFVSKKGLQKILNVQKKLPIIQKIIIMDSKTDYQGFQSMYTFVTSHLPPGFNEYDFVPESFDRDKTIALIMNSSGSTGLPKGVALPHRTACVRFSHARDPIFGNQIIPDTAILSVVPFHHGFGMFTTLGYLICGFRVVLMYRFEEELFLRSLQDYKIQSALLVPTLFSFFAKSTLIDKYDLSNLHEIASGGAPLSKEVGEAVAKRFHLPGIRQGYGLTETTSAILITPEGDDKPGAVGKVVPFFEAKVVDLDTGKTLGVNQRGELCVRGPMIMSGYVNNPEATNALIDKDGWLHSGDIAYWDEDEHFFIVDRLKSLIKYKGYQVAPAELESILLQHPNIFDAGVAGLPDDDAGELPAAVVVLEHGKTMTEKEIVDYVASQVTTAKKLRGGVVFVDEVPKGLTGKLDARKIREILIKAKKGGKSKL

Row | SMILES | Potency [1] | Potency [2] | Potency [3] | Potency [4] | Potency [5] | Potency [6] | Potency [7] | Potency [8] | Potency [9]
1 | O=Cc1ccc([N+](=O)[O-])cc1 | inactive | inactive | inactive | inactive | 61.5 µM (active) | inactive | inactive | – | –
2 | CC(O)CN (centres undefined) | inactive | inactive | inactive | – | – | inactive | inactive | inactive | inactive
3 | CCc1c(C)[nH]c2c1C(=O)C(CN1CCOCC1)CC2 (centres undefined) | inactive | inactive | inactive | – | – | inactive | – | – | –
4 | C=C[Si]1(C)O[Si](C)(C=C)O[Si](C)(C=C)O[Si](C)(C=C)O1 (centres undefined) | inactive | inactive | inactive | inactive | inactive | inactive | – | – | –
5 | C[C@H](CN1CCCC1)C(=O)c1ccc(C(F)(F)F)cc1 | inactive | inactive | – | – | inactive | inactive | – | inactive | –
6 | NC(=O)c1ccccc1 | inactive | inactive | inactive | inactive | inactive | – | – | – | –
